Test results as given in PubChem BioAssay AID1159580 (chemical genetic matrix, 2015).
The campaign covered roughly 5,500 compounds. About 2,000 (36%) were called active. Another 18% or so got no clear call; they are omitted. Rule as the data show it: active = normalized growth mostly below about 0.91 (no sharp cut-off); inconclusive = no clear call, values can overlap the other calls; inactive = mostly above about 0.92. The list shows a part of the results.

Assay: chemical genetic growth profiling, strain panel (AID 1159580);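 also: tested at 20 µM; growth read once vehicle control cultures reached saturation at 30 °C; 1 = growth at the plate median or of vehicle wells; lower values mean less growth of the strain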
Conditions: growth OD

Measured: normalized growth

C[C@]12CCC3c4ccc(OS(=O)(=O)O)cc4CCC3C1CC[C@H]2O (stereo not given in full)
inactive: S. cerevisiae deletion strains, locus YJR043C, strain POL32, stronger effect = lower value 1 | S. cerevisiae deletion strains, locus YJR066W, strain TOR1, stronger effect = lower value 0.983 | S. cerevisiae deletion strains, locus YKL009W, strain mrt4, stronger effect = lower value 0.99 | S. cerevisiae deletion strains, locus YKL068W, stronger effect = lower value 0.995 | S. cerevisiae deletion strains, locus YKL085W, strain MDH1 (second series), stronger effect = lower value 0.987 | S. cerevisiae deletion strains, locus YKL085W, strain MDH1, stronger effect = lower value 0.987 | S. cerevisiae deletion strains, locus YKL160W, strain elf1, stronger effect = lower value 0.923 | S. cerevisiae deletion strains, locus YKL190W, strain CNB1, stronger effect = lower value 1 | S. cerevisiae deletion strains, locus YKR001C, strain vps1, stronger effect = lower value 0.994 | S. cerevisiae deletion strains, locus YKR026C, strain gcn3, stronger effect = lower value 0.988 | S. cerevisiae deletion strains, locus YKR091W, strain srl3, stronger effect = lower value 0.97 | S. cerevisiae deletion strains, locus YLL001W, strain dnm1, stronger effect = lower value 0.994 | S. cerevisiae deletion strains, locus YLL026W, stronger effect = lower value 0.967 | S. cerevisiae deletion strains, locus YLL041C, strain sdh2, stronger effect = lower value 0.978 | S. cerevisiae deletion strains, locus YLR027C, strain aat2, stronger effect = lower value 0.997 | S. cerevisiae deletion strains, locus YLR039C, strain RIC1, stronger effect = lower value 0.977 | S. cerevisiae deletion strains, locus YLR058C, strain SHM2, stronger effect = lower value 0.99 | S. cerevisiae deletion strains, locus YLR102C, strain apc9, stronger effect = lower value 0.99 | S. cerevisiae deletion strains, locus YLR113W, strain HOG1, stronger effect = lower value 0.963 | S. cerevisiae deletion strains, locus YLR221C, strain rsa3, stronger effect = lower value 1.02 | S. cerevisiae deletion strains, locus YLR258W, strain gsy2, stronger effect = lower value 0.965 | S. cerevisiae deletion strains, locus YLR262C, strain YPT6 (second series), stronger effect = lower value 0.977 | S. cerevisiae deletion strains, locus YLR262C, strain YPT6, stronger effect = lower value 0.945 | S. cerevisiae deletion strains, locus YLR268W, strain sec22, stronger effect = lower value 0.973 | S. cerevisiae deletion strains, locus YLR320W, strain mms22, stronger effect = lower value 1.02 | S. cerevisiae deletion strains, locus YLR330W, strain CHS5, stronger effect = lower value 0.987 | S. cerevisiae deletion strains, locus YLR342W, strain FKS1 (second series), stronger effect = lower value 0.988 | S. cerevisiae deletion strains, locus YLR342W, strain FKS1, stronger effect = lower value 0.987 | S. cerevisiae deletion strains, locus YLR357W, strain rsc2, stronger effect = lower value 0.955 | S. cerevisiae deletion strains, locus YLR370C, strain arc18, stronger effect = lower value 0.976 | S. cerevisiae deletion strains, locus YLR371W, strain rom2, stronger effect = lower value 0.986 | S. cerevisiae deletion strains, locus YLR384C, strain iki3, stronger effect = lower value 0.959 | S. cerevisiae deletion strains, locus YLR418C, strain cdc73, stronger effect = lower value 0.973 | S. cerevisiae deletion strains, locus YML016C, strain PPZ1, stronger effect = lower value 0.993 | S. cerevisiae deletion strains, locus YML032C, strain rad52, stronger effect = lower value 0.989 | S. cerevisiae deletion strains, locus YML120C, strain ndi1, stronger effect = lower value 0.995 | S. cerevisiae deletion strains, locus YML124C, strain tub3, stronger effect = lower value 0.988 | S. cerevisiae deletion strains, locus YMR058W, strain fet3, stronger effect = lower value 0.979 | S. cerevisiae deletion strains, locus YMR078C, strain ctf18, stronger effect = lower value 0.982 | S. cerevisiae deletion strains, locus YMR125W, strain sto1, stronger effect = lower value 0.994 | S. cerevisiae deletion strains, locus YMR129W, stronger effect = lower value 0.961 | S. cerevisiae deletion strains, locus YMR205C, strain PFK2, stronger effect = lower value 1.01 | S. cerevisiae deletion strains, locus YMR223W, strain ubp8, stronger effect = lower value 0.985 | S. cerevisiae deletion strains, locus YMR231W, strain pep5, stronger effect = lower value 0.991 | S. cerevisiae deletion strains, locus YMR263W, strain SAP30, stronger effect = lower value 1 | S. cerevisiae deletion strains, locus YMR307W, strain GAS1, stronger effect = lower value 0.928 | S. cerevisiae deletion strains, locus YNL067W, strain RPL9B, stronger effect = lower value 1.02 | S. cerevisiae deletion strains, locus YNL071W, strain lat1, stronger effect = lower value 0.988 | S. cerevisiae deletion strains, locus YNL128W, strain TEP1, stronger effect = lower value 0.982 | S. cerevisiae deletion strains, locus YNL153C, strain GIM3, stronger effect = lower value 1.03 | S. cerevisiae deletion strains, locus YNL183C, strain NPR1, stronger effect = lower value 0.913 | S. cerevisiae deletion strains, locus YNL209W, strain ssb2, stronger effect = lower value 0.979 | S. cerevisiae deletion strains, locus YNL233W, strain BNI4, stronger effect = lower value 0.998 | S. cerevisiae deletion strains, locus YNL248C, strain rpa49, stronger effect = lower value 0.914 | S. cerevisiae deletion strains, locus YNL250W, strain rad50, stronger effect = lower value 0.995 | S. cerevisiae deletion strains, locus YNL271C, strain bni1, stronger effect = lower value 0.989 | S. cerevisiae deletion strains, locus YNL298W, strain CLA4, stronger effect = lower value 0.984 | S. cerevisiae deletion strains, locus YNL307C, strain MCK1, stronger effect = lower value 0.98 | S. cerevisiae deletion strains, locus YNL322C, strain KRE1 (second series), stronger effect = lower value 0.952 | S. cerevisiae deletion strains, locus YNR049C, strain mso1, stronger effect = lower value 0.953 | S. cerevisiae deletion strains, locus YNR052C, strain pop2, stronger effect = lower value 0.982 | S. cerevisiae deletion strains, locus YOL006C, strain TOP1, stronger effect = lower value 1.05 | S. cerevisiae deletion strains, locus YOL012C, strain htz1 1.45 | S. cerevisiae deletion strains, locus YOL147C, strain pex11, stronger effect = lower value 0.984 | S. cerevisiae deletion strains, locus YOR001W, strain rrp6, stronger effect = lower value 1.01 | S. cerevisiae deletion strains, locus YOR061W, strain CKA2, stronger effect = lower value 0.986 | S. cerevisiae deletion strains, locus YOR069W, strain VPS5, stronger effect = lower value 0.988 | S. cerevisiae deletion strains, locus YOR070C, strain gyp1, stronger effect = lower value 0.991 | S. cerevisiae deletion strains, locus YOR080W, strain dia2, stronger effect = lower value 0.96 | S. cerevisiae deletion strains, locus YOR083W, strain WHI5, stronger effect = lower value 0.901 | S. cerevisiae deletion strains, locus YOR106W, strain vam3, stronger effect = lower value 0.95 | S. cerevisiae deletion strains, locus YOR136W, strain idh2, stronger effect = lower value 0.988 | S. cerevisiae deletion strains, locus YOR144C, strain elg1, stronger effect = lower value 0.987 | S. cerevisiae deletion strains, locus YOR184W, strain ser1, stronger effect = lower value 0.995 | S. cerevisiae deletion strains, locus YOR231W, strain MKK1, stronger effect = lower value 0.965 | S. cerevisiae deletion strains, locus YOR265W, strain rbl2, stronger effect = lower value 0.978 | S. cerevisiae deletion strains, locus YOR270C, strain vph1, stronger effect = lower value 0.97 | S. cerevisiae deletion strains, locus YOR290C, strain snf2, stronger effect = lower value 0.951 | S. cerevisiae deletion strains, locus YOR316C, strain cot1, stronger effect = lower value 0.989 | S. cerevisiae deletion strains, locus YPL051W, strain arl3, stronger effect = lower value 0.973 | S. cerevisiae deletion strains, locus YPL078C, strain atp4, stronger effect = lower value 0.97 | S. cerevisiae deletion strains, locus YPL106C, strain sse1, stronger effect = lower value 0.955 | S. cerevisiae deletion strains, locus YPL240C, strain hsp82, stronger effect = lower value 0.984 | S. cerevisiae deletion strains, locus YPL256C, strain CLN2, stronger effect = lower value 0.981 | S. cerevisiae deletion strains, locus YPR119W, strain clb2, stronger effect = lower value 0.988 | S. cerevisiae deletion strains, locus YPR141C, strain kar3, stronger effect = lower value 0.984 | S. cerevisiae deletion strains, locus YPR163C, strain tif3, stronger effect = lower value 0.984 | S. cerevisiae deletion strains, locus YPR167C, strain met16, stronger effect = lower value 0.988 | S. cerevisiae deletion strains, strain wtn01, stronger effect = lower value 0.975 | S. cerevisiae strains, strain wild type, stronger effect = lower value 0.999
